Measurements as given in PubChem BioAssay.
Activity calls are given as the source filed them. Unless noted, the rule behind the calls is not given here.

Columns and labels:
[1] = compounds binding Alexa647 anti-His antibody – biochemical, small-molecule microarray, 635 nm fluorescence, artefact control for SMM control protein annotation, primary screen (AID 1128); conditions: higher = more signal;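 note: score merges feature fluorescence with signal-to-noise for each printed compound spot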
[2] = system: Human papillomavirus type 1a E7 protein (residues 1-88); experiment: HPV1a E7 small-molecule binders, primary screen, biochemical, small-molecule microarray, residues 1-88, 635 nm (AID 1129); conditions: small-molecule microarray binding, fluorescence 635 nm; higher = more signal
[3] = target: Focal adhesion kinase 1 (Homo sapiens) (UniProt Q05397); experiment: PTK2 protein binding on printed compound slides – biochemical, small-molecule microarray, 635/667 nm fluorescence, BSA, DTT, primary screen (AID 1130); conditions: 635 nm fluorescence, higher = more signal;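 note: composite of spot emission at 667 nm and signal to noise over triplicate slides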
Sequence of Focal adhesion kinase 1 (Homo sapiens) (Q05397 whole entry, looked up): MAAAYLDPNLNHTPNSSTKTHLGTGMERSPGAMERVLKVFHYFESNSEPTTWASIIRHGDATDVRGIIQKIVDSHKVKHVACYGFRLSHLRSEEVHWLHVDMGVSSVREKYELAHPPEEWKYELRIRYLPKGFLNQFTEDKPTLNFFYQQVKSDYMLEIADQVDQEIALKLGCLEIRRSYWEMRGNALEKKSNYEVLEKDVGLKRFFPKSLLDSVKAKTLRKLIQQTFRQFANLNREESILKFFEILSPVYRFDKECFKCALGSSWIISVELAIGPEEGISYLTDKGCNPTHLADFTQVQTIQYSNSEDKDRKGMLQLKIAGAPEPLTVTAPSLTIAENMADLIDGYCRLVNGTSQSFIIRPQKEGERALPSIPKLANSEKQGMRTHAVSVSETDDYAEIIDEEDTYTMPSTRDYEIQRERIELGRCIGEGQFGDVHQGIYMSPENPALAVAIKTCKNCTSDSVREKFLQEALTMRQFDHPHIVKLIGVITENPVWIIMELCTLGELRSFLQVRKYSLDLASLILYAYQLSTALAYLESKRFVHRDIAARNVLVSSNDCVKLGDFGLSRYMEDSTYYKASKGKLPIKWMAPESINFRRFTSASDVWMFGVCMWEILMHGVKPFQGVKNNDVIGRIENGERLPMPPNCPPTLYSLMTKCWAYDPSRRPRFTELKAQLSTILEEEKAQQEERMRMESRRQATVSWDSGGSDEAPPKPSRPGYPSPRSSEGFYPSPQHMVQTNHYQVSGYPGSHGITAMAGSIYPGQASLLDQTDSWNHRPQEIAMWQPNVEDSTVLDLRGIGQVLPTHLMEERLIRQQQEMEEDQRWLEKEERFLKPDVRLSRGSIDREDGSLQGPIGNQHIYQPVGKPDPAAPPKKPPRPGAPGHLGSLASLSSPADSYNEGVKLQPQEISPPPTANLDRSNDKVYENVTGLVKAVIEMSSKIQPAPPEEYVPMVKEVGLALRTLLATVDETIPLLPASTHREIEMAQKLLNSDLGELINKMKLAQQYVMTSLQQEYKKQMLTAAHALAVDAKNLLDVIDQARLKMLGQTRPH

[4] = system: Fibrinogen (Alexa647-labelled); experiment: Alexa647-fibrinogen binding to printed small molecules – biochemical, small-molecule microarray, 635/667 nm fluorescence, artefact control for SMM control-protein annotation, profiling panel (AID 1131); conditions: fibrinogen-A647 binding fluorescence, higher = more signal;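 note: z-score merges 667 nm fluorescence with per-spot signal-to-noise over triplicate slides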
[5] = target: Follistatin (Homo sapiens) (UniProt P19883); experiment: FST protein binding to printed compounds – biochemical, small-molecule microarray, 635/667 nm fluorescence, primary screen (AID 1132); conditions: 635 nm fluorescence, higher = more signal
Sequence of Follistatin (Homo sapiens) (P19883 whole entry, looked up): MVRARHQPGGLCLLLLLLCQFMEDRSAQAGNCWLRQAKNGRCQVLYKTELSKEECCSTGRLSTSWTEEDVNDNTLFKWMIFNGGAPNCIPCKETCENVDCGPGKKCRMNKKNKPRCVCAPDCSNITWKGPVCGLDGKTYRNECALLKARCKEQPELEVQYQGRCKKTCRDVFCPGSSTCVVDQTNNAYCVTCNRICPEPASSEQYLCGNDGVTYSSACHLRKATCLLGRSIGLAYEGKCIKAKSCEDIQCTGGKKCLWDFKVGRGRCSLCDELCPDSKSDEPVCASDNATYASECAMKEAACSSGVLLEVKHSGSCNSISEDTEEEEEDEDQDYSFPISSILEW

[6] = target: Fibroblast growth factor 2 (Homo sapiens) (UniProt P09038); experiment: basic fibroblast growth factor binding to printed compounds – biochemical, small-molecule microarray, 635/667 nm fluorescence, primary screen (AID 1133); conditions: FGF2, fluorescence 635/667, higher = more signal
Sequence of Fibroblast growth factor 2 (Homo sapiens) (P09038 whole entry, looked up): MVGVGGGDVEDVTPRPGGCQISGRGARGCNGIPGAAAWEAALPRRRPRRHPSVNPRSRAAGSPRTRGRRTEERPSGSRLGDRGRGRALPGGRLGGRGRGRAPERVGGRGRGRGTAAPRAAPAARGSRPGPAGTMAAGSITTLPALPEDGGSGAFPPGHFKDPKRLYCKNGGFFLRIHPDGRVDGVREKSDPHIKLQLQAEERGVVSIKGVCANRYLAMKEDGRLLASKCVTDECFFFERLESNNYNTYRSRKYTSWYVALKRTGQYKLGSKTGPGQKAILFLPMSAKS

[7] = JC-1 mitochondrial potential readout, lung cancer cells – cell-based, A549, JC-1 fluorescence, basal, 24 h, 100 nL, profiling panel (AID 1138); conditions: higher = more signal;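 note: A549 lung adenocarcinoma cells under basal conditions with no added stimulus; test concentration not given here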
Lefty1 = Lefty1 protein binding to printed compounds – biochemical, small-molecule microarray, 635/667 nm fluorescence, primary screen (AID 1139); conditions: fluorescence 635/667, higher = more signal
[8] = system: wheat germ agglutinin (Triticum aestivum), Alexa647-labelled; experiment: Alexa647-WGA lectin binding to printed small molecules – biochemical, small-molecule microarray, 635/667 nm fluorescence, artefact control for SMM control-protein annotation, profiling panel (AID 1140); conditions: WGA-A647 binding, 635 nm fluorescence, higher = more signal;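 note: score merges 667 nm feature emission with signal to noise over triplicate slides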
[9] = target: Luciferin 4-monooxygenase (Photinus pyralis) (UniProt P08659); experiment: inhibition of purified Photinus pyralis luciferase – biochemical, luminescence, purified enzyme, 2006 set, primary screen (AID 1141); conditions: purified firefly luciferase, SteadyGlo luminescence, 30 min; higher = more signal, called active from +8 up or from −8 down;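 note: cell-free assay with purified firefly luciferase at 100 ng per well in PBS; test concentration not given here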
Sequence of Luciferin 4-monooxygenase (Photinus pyralis) (P08659 whole entry, looked up): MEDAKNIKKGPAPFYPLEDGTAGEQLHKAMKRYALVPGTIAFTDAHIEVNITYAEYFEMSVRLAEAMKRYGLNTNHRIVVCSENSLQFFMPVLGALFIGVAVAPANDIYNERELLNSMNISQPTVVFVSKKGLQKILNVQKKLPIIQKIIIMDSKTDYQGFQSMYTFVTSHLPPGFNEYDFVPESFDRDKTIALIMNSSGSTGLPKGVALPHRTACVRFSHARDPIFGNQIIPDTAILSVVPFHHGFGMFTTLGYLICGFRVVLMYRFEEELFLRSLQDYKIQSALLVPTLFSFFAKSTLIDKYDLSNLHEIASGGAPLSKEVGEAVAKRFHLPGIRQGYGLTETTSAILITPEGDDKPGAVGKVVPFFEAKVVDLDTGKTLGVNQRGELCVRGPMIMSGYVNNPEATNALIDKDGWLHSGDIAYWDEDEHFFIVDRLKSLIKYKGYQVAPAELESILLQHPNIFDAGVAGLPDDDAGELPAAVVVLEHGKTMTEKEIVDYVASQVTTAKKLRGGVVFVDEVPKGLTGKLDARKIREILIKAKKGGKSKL

[10] = system: Wnt5a (protein binding on small-molecule microarray); experiment: small molecules binding Wnt5a protein – biophysical, small-molecule microarray, 635/667 nm fluorescence, primary screen (AID 1142); conditions: 635 nm fluorescence, higher = more signal;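 note: fluorescence read at 667 nm with signal to noise per printed feature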
[11] = ATP-based viability of Huh7 replicon cells – cell-based, CellTiter-Glo luminescence, basal, 48 h, cytotoxicity control for HCV replication inhibitor project, primary screen (AID 1143); conditions: higher = more signal, called active from +8 up or from −8 down;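 note: Huh7 hepatoma cells carrying a hepatitis C replication reporter with no stimulus; test concentration not given here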
[12] = Pseudomonas biofilm growth suppression – PAO1 strain, BacTiter-Glo luminescence, LB-PBS, primary screen (AID 1144); conditions: P. aeruginosa PAO1 biofilm, 12 h, higher = more signal
[13] = basal CRE-LacZ reporter activity in PC12 – cell-based, unstimulated, primary screen (AID 1145); conditions: no forskolin, luminescence, 4.5 h, higher = more signal, called active from +8 up or from −8 down
[14] = forskolin-driven CRE-LacZ activity in PC12 – cell-based, CRE-LacZ reporter, forskolin-stimulated, primary screen (AID 1146); conditions: luminescence, 4.5 h, higher = more signal, called active from +8 up or from −8 down;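 note: PC12 cells with 6xCRE LacZ reporter stimulated by forskolin 10 µM; beta-galactosidase reporter signal reflecting CREB driven transcription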
[15] = target: Streptavidin (Streptomyces avidinii) (UniProt P22629); experiment: compounds binding control protein streptavidin – biophysical, small-molecule microarray, 635/667 nm fluorescence, artefact control for SMM compound annotation, primary screen (AID 1147); conditions: higher = more signal;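 note: signal reflects streptavidin binding to arrayed compounds as a control protein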
Sequence of Streptavidin (Streptomyces avidinii) (P22629 whole entry, looked up): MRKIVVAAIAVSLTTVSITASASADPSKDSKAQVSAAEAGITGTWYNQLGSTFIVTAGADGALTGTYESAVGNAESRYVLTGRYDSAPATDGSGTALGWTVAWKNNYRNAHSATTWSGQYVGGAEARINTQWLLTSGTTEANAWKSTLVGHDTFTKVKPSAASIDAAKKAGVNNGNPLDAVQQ

[16] = probe aInhba binding on compound microarray – biochemical, small-molecule microarray, 635/667 nm fluorescence, primary screen (AID 1148); conditions: higher = more signal;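 note: score merges 667nm spot fluorescence with signal-to-noise for antibody binding to printed compounds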
Torsin-1A (Homo sapiens) [17] = target: Torsin-1A (Homo sapiens) (UniProt O14656); experiment: TOR1A wild-type binding on microarray – cell lysate, small-molecule microarray, lysate, 635/667 nm, primary screen (AID 1149); conditions: COS7 hTOR1A-WT lysate, 635 nm fluorescence, higher = more signal
Sequence of Torsin-1A (Homo sapiens) (O14656 whole entry, looked up): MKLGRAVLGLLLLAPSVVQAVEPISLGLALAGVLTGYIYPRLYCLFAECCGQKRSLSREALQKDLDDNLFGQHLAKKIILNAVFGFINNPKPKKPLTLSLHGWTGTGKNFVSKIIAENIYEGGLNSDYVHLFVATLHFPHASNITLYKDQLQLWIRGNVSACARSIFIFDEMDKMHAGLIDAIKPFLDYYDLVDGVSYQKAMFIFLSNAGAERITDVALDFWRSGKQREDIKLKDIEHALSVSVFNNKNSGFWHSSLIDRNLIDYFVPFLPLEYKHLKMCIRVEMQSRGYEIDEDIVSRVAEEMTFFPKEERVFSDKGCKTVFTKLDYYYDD

Torsin-1A (Homo sapiens) [18] = target: Torsin-1A (Homo sapiens) (UniProt O14656); experiment: torsin A mutant lysate binding on microarrays – cell lysate, small-molecule microarray, COS7 lysate, 635/667 nm fluorescence, primary screen (AID 1150); conditions: COS7 hTOR1A mutant lysate, 635 nm fluorescence, higher = more signal;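 note: score pools 667 nm emission and signal to noise measuring lysate protein binding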
[19] = system: Sonic hedgehog protein (Shh); experiment: Sonic hedgehog microarray binding compounds – biochemical, small-molecule microarray, 635/667 nm fluorescence, primary screen (AID 1151); conditions: 635 nm fluorescence, higher = more signal;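 note: Shh protein binding to compounds spotted on small-molecule microarray slides; score combines spot fluorescence intensity with signal-to-noise across triplicate slides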

Row | Structure (SMILES) | composite z-score [1] | composite z-score [2] | composite z-score [3] | composite z-score [4] | composite z-score [5] | composite z-score [6] | z-score [7] | composite z-score (Lefty1) | composite z-score [8] | z-score [9] | composite z-score [10] | z-score [11] | z-score [12] | z-score [13] | z-score [14] | composite z-score [15] | composite z-score [16] | composite z-score (Torsin-1A (Homo sapiens) [17]) | composite z-score (Torsin-1A (Homo sapiens) [18]) | composite z-score [19]
1 | CC(C)[Si]1(C(C)C)O[C@@H](c2ccccc2)c2cc(-c3ccc(-c4ccc(Cl)c(Cl)c4)o3)nc(CCc3ccccc3)c21 | -0.203 | -0.339 | -0.389 | -1.27 | -2.16 | -0.614 | -0.107 | -1.08 | -1.58 | -0.7 (inactive) | -0.306 | -1.03 (inactive) | 0.251 (inactive) | 0.367 (inactive) | 1.52 (inactive) | -0.549 | -0.204 | -0.555 | -0.181 | -0.74
2 | COc1ccc([Si](C)(C)[C@H]2[C@H](CC(=O)N3CCC[C@H]3CO)O[C@@]3(C(=O)N(c4ccccc4)c4ccccc43)[C@@H]2C)cc1 | 0.318 | 0.0005 | 0.223 | -0.445 | 0.813 | 0.441 | 0.16 | 0.992 | 0.0807 | 0.72 (inactive) | -0.154 | -3.6 (inactive) | 0.355 (inactive) | -0.636 (inactive) | -0.38 (inactive) | -0.124 | -0.154 | 0.656 | 0.0932 | 1.23
3 | Cc1ccc(S[C@]2(C(=O)NCCN3CCOCC3)CC(=O)N(C3CCCCC3)[C@@H]2c2ccc(CO)cc2)cc1 | 1.81 | 1.21 | 1.02 | 0.611 | 0.102 | -0.262 | 1.63 | -0.299 | 0.211 | -0.125 (inactive) | -0.0482 | -0.0065 (inactive) | 0.314 (inactive) | 0.802 (inactive) | 0.893 (inactive) | 0.893 | 0.0422 | 0.18 | 0.783 | 0.318
4 | C=C(CCCC)C(=O)CC[C@H](OC(=O)c1ccccc1-c1ccccc1C(=O)O)c1ccc(CO)o1 | 1.22 | 1.22 | -0.116 | 0.954 | 1.1 | 0.905 | -0.541 | 1.57 | 1.14 | -1.96 (inactive) | 0.123 | 0.0343 (inactive) | -0.976 (inactive) | -0.177 (inactive) | -0.56 (inactive) | 1.5 | 0.0154 | 0.472 | 0.622 | 1.99
5 | Cc1ccc(C(C)CC(O)C2C=CC3C(=O)NC(=O)C3N2Nc2ccccn2)o1 (stereo not given) | 1.17 | -0.722 | -0.121 | -0.633 | 0.709 | 0.243 | 0.839 | 0.643 | -0.0217 | -2.19 (inactive) | -0.0405 | 1.2 (inactive) | -1.31 (inactive) | -0.712 (inactive) | -0.364 (inactive) | -0.585 | 0.0797 | 0.81 | 0.282 | 0.452
6 | O=c1cccc(-c2ccc3ccccc3c2)o1 | -0.829 | -0.788 | -0.179 | -0.656 | 0.305 | -0.276 | 1.14 | -0.123 | -0.276 | -2.88 (inactive) | -0.0955 | -2.3 (inactive) | 0.787 (inactive) | 0.425 (inactive) | 0.0815 (inactive) | 0.351 | -0.025 | -0.0735 | -0.0223 | 0.27
7 | COC(=O)[C@@]1(Cc2ccc(F)cc2)[C@H]2c3cc(C(=O)N(C)C)n(Cc4ccccn4)c3C[C@H]2CN1C(=O)c1ccccc1 | 1.12 | 1.26 | 1.08 | 0.685 | 0.251 | -0.281 | 1.04 | -0.12 | 0.647 | 3 (inactive) | -0.0131 | -1.17 (inactive) | -0.75 (inactive) | -0.947 (inactive) | 0.431 (inactive) | 0.751 | 0.349 | 1.17 | 1.05 | -0.285
8 | CC(C)NC(=O)[C@@H]1c2ccccc2C(=O)N(C2CCCCC2)[C@H]1c1ccc(CO)cc1 | 2.71 | 1.15 | 0.517 | 0.137 | 0.449 | 0.525 | 0.483 | -0.161 | 0.577 | 0.202 (inactive) | 0.242 | -1.17 (inactive) | 0.0353 (inactive) | -0.529 (inactive) | -0.579 (inactive) | -0.148 | 0.152 | 0.13 | -0.28 | 0.0045
9 | Cc1ccc(F)cc1S(=O)(=O)N[C@@H]1CCN(Cc2ccc(C(F)(F)F)cc2)C1 | -0.175 | -0.704 | -0.0343 | -0.292 | 0.277 | -0.456 | 0.197 | 0.22 | -0.655 | -0.0404 (inactive) | -0.192 | -4.39 (inactive) | 1.2 (inactive) | 3.48 (inactive) | 0.777 (inactive) | -0.381 | -0.208 | -0.181 | 0.319 | 0.451
10 | CN1C(=O)C2C=CC(C(O)C(C)(C)C)N(Nc3ccccc3)C2C1=O (stereo not given) | 0.218 | -0.178 | 0.694 | -0.0163 | -0.288 | -0.695 | 0.31 | -1.06 | -0.062 | 0.856 (inactive) | 0.04 | 1.07 (inactive) | -0.101 (inactive) | 0.24 (inactive) | 0.124 (inactive) | 0.0034 | -0.157 | 0.392 | -0.419 | -0.624
